About 22,000 (6.9%) of roughly 320,000 compounds were called active. Entries that show only a call come without a potency. Another 27% or so got no clear call; they are omitted. The call rests on the fitted dose curve; in most records, active means well fitted inhibition curve with a large enough effect; inconclusive means small, poorly fitted or top-dose-only effect, or another doubt; inactive means no such curve, though single readings can be large or run the other way. The sample as a whole holds a higher share of actives than the screen did.
test: Primary qHTS for delayed death inhibitors of the malarial parasite plastid, 96 hour incubation; conditions: P. falciparum luciferase reporter growth; series mostly up to 28.7 µM
Method in brief: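 Readout is luminescence from an integrated firefly luciferase in P. falciparum. Red cells, 2% hematocrit and 0.05% parasitemia final, were cultured with compound through two parasite generations (96 hours) at 37 C, 5% CO2.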
Potency means the concentration at half of the fitted maximal effect.

Compound | Potency
CCC(C)(C)NC(=O)C(c1ccc(OC)cc1)N(C(=O)CCC(=O)Nc1cc(C)on1)c1ccc(OC)cc1OC (stereo unspecified) | inactive
CN1C(C(=O)NCc2ccco2)CC2Cn3c(nc4ccccc43)C21 (stereo unspecified) | inactive
CC(OC(=O)c1cc2ccccc2o1)C(=O)Nc1ccc(N2CCOCC2)cc1 (stereo unspecified) | inactive
O=C(CN1CCCCC1)Nc1ccccc1C(=O)NC1CC1 | inactive
CCCCC(=O)NNC(=S)NC(=O)C(c1ccccc1)c1ccccc1 | inactive
Cc1cccc(N(C(=O)c2sc(C)nc2C)C(C(=O)NCC2CCCO2)c2ccccc2)c1 (stereo unspecified) | inactive
Cc1cccn2cc(-c3cccc(S(=O)(=O)N4CCCCC4)c3)nc12 | inactive
CCc1ccccc1NC(=O)c1cccs1 | inactive
COc1ccc(CCNc2ncnc3c2nnn3Cc2ccccc2)cc1 | 2.94 µM (active)
CCc1nc2sc3c(Cl)ncnc3c2c2c1CCCC2 | inactive
CCC(=O)Nc1ccccc1N1CCN(S(C)(=O)=O)CC1 | inactive
Cc1ccc(S(=O)(=O)CCC(=O)OCC(=O)N(C)C2CCS(=O)(=O)C2)cc1 (stereo unspecified) | inactive
C=CCNC(=O)c1ccc2c3n(nc2c1)-c1ccc(C)cc1CO3 | inactive
CCO[C@H]1OC(C(=O)N2CCCCCCC2)=C[C@@H](c2ccc(C(F)(F)F)cc2)[C@@H]1CCCO | 3.29 µM (active)
COc1ccc(OC)c(S(=O)(=O)N(C)CC(=O)N2CCN(c3ccccc3)CC2)c1 | inactive
CCOc1ccc(C(CC(=O)O)NC(=O)COc2ccccc2)cc1 (stereo unspecified) | 10.4 µM (active)
COc1cc(F)c(C2=CC(=O)CC(C)(C)C2)cc1F | inactive
CS(=O)(=O)N1CCN(C(=O)c2cc3ccccc3oc2=O)CC1 | inactive
Cc1c(C(=O)N2CCOCC2)[nH]c2ccc(OCc3ccccc3)cc12 | inactive
COc1ccc(C(C(=O)NC2CCCCC2)N(C(=O)CCl)c2ccccc2Cl)cc1 (stereo unspecified) | 0.294 µM (active)
COCCNC(=O)CCCn1c(=O)c2ccccc2n(Cc2cccc([N+](=O)[O-])c2)c1=O | inactive
COc1cc(C(=O)NCc2nnc(SCC(=O)c3ccc(Cl)cc3)o2)cc(OC)c1OC | inactive

Compound | Potency
CCNCc1cc2cc(C)ccc2[nH]c1=O | inactive
Cc1ccc(NC(=O)Nc2ccccc2)c(Br)c1 | 7.38 µM (active)
Cc1ccc2nc(N3C(=O)C(O)=C(C(=O)c4ccco4)C3c3cccc(O)c3)sc2c1 (stereo unspecified) | 9.28 µM (active)
CCCCn1c(SCc2ncc(-c3ccccc3)o2)nc2cc(S(N)(=O)=O)ccc21 | 14.7 µM (active)
COc1ccc(CCNC(=O)COC(=O)C2CCCCC2)cc1 | inactive
CCCOc1ccc(C2NC(=O)NC(c3ccccc3)=C2C(C)=O)cc1OCC (stereo unspecified) | 4.65 µM (active)
CCOC(=O)C1=C(CN2CCCCCC2)NC(=O)NC1c1cccc([N+](=O)[O-])c1 (stereo unspecified) | inactive
COc1ccc(N(C)C(=O)C2CCN(S(=O)(=O)c3cccc4nsnc34)CC2)cc1 | inactive
CCC(=O)N(Cc1ccccc1)c1ccccn1 | inactive
CCN(CC)S(=O)(=O)c1ccc(N2CCOCC2)c(NC(=O)C2COc3ccccc3O2)c1 (stereo unspecified) | inactive
COc1ccc(NC(=O)c2cc(-c3ccc(C)cc3)on2)cc1 | inactive
O=S(=O)(Nc1cccc(-c2ccc(N3CCOCC3)nn2)c1)c1ccc(Cl)c(Cl)c1 | inactive
COC(=O)C1=C(c2ccc(F)cc2F)C[C@@H]2CC[C@H]1N2C(=O)NC1CC1 | inactive
COC(=O)C1=CN(c2ccc(F)c(F)c2)C=C(C(=O)OC)C1c1ccc([N+](=O)[O-])cc1 | inactive
CCC(=O)Nc1ccc(C(=O)Nc2ccc3c(c2)C(=O)N(CC2CCCO2)C3=O)cc1 (stereo unspecified) | inactive
COc1ccc2ccn(C)c2c1 | inactive
O=C(COC(=O)c1ccccc1F)Nc1cc(S(=O)(=O)N2CCOCC2)ccc1N1CCCC1 | inactive
O=C(N/N=C/c1c[nH]c2ccccc12)c1cc2ccccc2o1 | inactive
COc1ccc(OCc2cccc(C(=O)N3CCCC3)c2)cc1 | inactive
COc1ccc(CCNC(=O)CSc2nc(-c3ccc(OC)c(OC)c3)ccc2C#N)cc1 | 10.4 µM (active)
CSc1ccc(S(=O)(=O)N2CCC(C(=O)NCc3ccncc3)CC2)cc1 | 7.38 µM (active)
COc1cc(NC(=O)c2ccc(-c3csc(C)n3)cc2)c(OC)cc1Cl | 4.15 µM (active)

Compound | Potency
CN(C)c1ccc(C=C2C(=O)OC3(CCCC3)OC2=O)cc1 | inactive
Cc1c(OC(C)C(=O)NCC2CCC(C(=O)O)CC2)ccc2c1oc(=O)c1ccccc12 (stereo unspecified) | 13.1 µM (active)
O=C(CC1C(=O)NCCN1CC(c1ccccc1)c1ccccc1)NCC1CCOCC1 (stereo unspecified) | inactive
CCOc1ccc(Cn2nnc(C(=O)NCc3ccccc3)c2N)cc1 | inactive
CCOc1ccc(/C=C(/NC(=O)c2ccccc2)C(=O)NCCC(=O)O)cc1 | inactive
COc1ccc(CCNC(=O)CSc2nc(C)nc3c2oc2ccccc23)cc1OC | 5.86 µM (active)
Cn1ncc(Br)c1C(=O)NC1CCCC1 | inactive
CC(C)(C)OC(=O)N1CCC(NC(=O)c2[nH]cnc2C(=O)N[C@@H](Cc2ccccc2)C(=O)OCc2ccccc2)CC1 | 1.47 µM (active)
CC(=O)c1ccc(N2CCN(C(=O)c3ccc(Cl)c(S(=O)(=O)NC4CC4)c3)CC2)c(F)c1 | inactive
COc1ccc(-c2nc(CS(=O)(=O)CC(=O)NCc3cccc(Br)c3)c(C)o2)cc1 | inactive
O=C(c1ccccc1)c1ccc(C(=O)N2CCN(c3ccccc3)CC2)cc1 | inactive
O=C(c1ccco1)N1CCN(Cc2cccc(C(F)(F)F)c2)CC1 | inactive
CCO[C@H]1OC(C(=O)N2CCOCC2)=C[C@@H](c2ccc3c(c2)OCO3)[C@@H]1CCCO | inactive
Cc1ccc(N2CC(C(=O)Nc3ccc(S(=O)(=O)N4CCCC4)cc3)CC2=O)cc1C (stereo unspecified) | inactive
O=C(Nc1ccccn1)C1CCN(S(=O)(=O)c2ccc3c(c2)OCCO3)CC1 | inactive
Cc1ccc(S(=O)(=O)N(C)CC(=O)OCC(=O)Nc2ccccc2)cc1 | inactive
CC(OC(=O)CCCc1c[nH]c2ccccc12)C(=O)Nc1ccc(S(N)(=O)=O)cc1 (stereo unspecified) | inactive
COc1ccc(CNC(=O)C2CCN(S(=O)(=O)c3ccc(SC)cc3)CC2)cc1 | inactive
O=C(Cc1cccs1)N(CC1CCCO1)C1(C(=O)NC2CCCCC2)CCCCC1 (stereo unspecified) | inactive
Cc1cccc(NC(=O)Nc2nnc(-c3ccccc3)o2)c1 | inactive
COc1ccc(-c2ccc3nnc(SCC(=O)Nc4ccc(NC(C)=O)cc4)n3n2)cc1 | inactive
CCOCCCN(C)C1CCN(C(=O)c2oc3ccccc3c2NC(=O)COc2cccc(C)c2)CC1 | 13.1 µM (active)

— PubChem BioAssay AID504834 (National Center for Advancing Translational Sciences (NCATS), 2011)
